Measured values taken from PubChem BioAssay (Tox21).
Unmarked numbers belong to inactive results. Inconclusive results are not listed. Where a call stands in place of a potency, no number is given. Activity calls are given as the source filed them. Unless noted, calls follow the shape of the dose curve; as a rule, active = well fitted curve in the direction sought with a large enough effect in the repeat runs; inconclusive = weak or mixed curves; inactive = no such curve, though single readings can be large; an effect the other way counts as inactive or inconclusive.

Key:
[1] = target: Progesterone receptor (Homo sapiens) (UniProt P06401); assay: qHTS assay to identify small molecule antagonists of the progesterone receptor (PR) signaling pathway (AID 1346795; active = well fitted inhibition curve with a large enough effect in the signal ratio in the repeat runs, not every such curve was filed as active; the % refers to the signal ratio)
Outline: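 Antagonist mode with agonist R5020 at 1 nM final and 16 hr incubation at 37C. Reporter was beta-lactamase driven by UAS in HEK293T (PR-UAS-bla), 2% charcoal-stripped serum; signal from LiveBLAzer FRET substrate, 2 hr at room temperature.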

[2] = qHTS assay to identify small molecule antagonists of the progesterone receptor (PR) signaling pathway - cell viability counter screen (AID 1346798); also: series mostly up to about 92 µM; nearly all actives have a fitted effect of over 50% in size
Outline: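 Cytotoxicity read as CellTiter-Glo luminescence (30 min, room temperature) in the same wells as the beta-lactamase readout. HEK293T PR-UAS-bla cells in charcoal-stripped 2% FBS received compound and R5020, then 16 h at 37C, 5% CO2.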

[3] = qHTS assay to identify small molecule agonists of the progesterone receptor (PR) signaling pathway - cell viability counter screen (AID 1346799; calls by dose curve; also: nearly all actives have a fitted effect of over 45% in size)
Outline: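 Cytotoxicity measured by CellTiter-Glo luminescence (30 min, RT) in the same wells as the PR beta-lactamase agonist read. Those HEK293T cells had 16 h compound treatment at 37 C in 2% charcoal-stripped FBS medium.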

[4] = qHTS assay to identify small molecule antagonists of the TGF-beta/Smad signaling pathway - cell viability counter screen (AID 1346824); also: nearly all actives have a fitted effect of over 50% in size
Outline: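 SBE-bla HEK 293T cells, incubated overnight, then compound plus 0.25 ng/mL TGF-beta1 (stock added) for 5 hr at 37 C. Viability was read in the same wells by CellTiter-Glo luminescence after 30 min at room temperature.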

[5] = qHTS assay to identify small molecule agonists of the TGF-beta/Smad signaling pathway - cell viability counter screen (AID 1346829); also: top concentration of the series differs between compounds; nearly all actives have a fitted effect of over 45% in size
Outline: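 SBE-bla HEK 293T cells plated overnight, compound exposure 5 hr at 37 C. Viability read in the same wells by CellTiter-Glo luminescence after 30 min at room temperature, following the beta-lactamase read.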

[6] = qHTS assay to identify small molecule agonists of the TGF-beta/Smad signaling pathway (AID 1346859; active = well fitted activation curve with a large enough effect in the signal ratio in the repeat runs, not every such curve was filed as active; the % refers to the signal ratio; also: series mostly up to about 77 µM)
Outline: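 Fluorescence (ex 405 nm; em 460 and 530 nm) was read 2 h after LiveBLAzer FRET substrate at RT. The preceding compound treatment of overnight-plated SBE-bla HEK293T cells lasted 5 h at 37 C.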

[7] = target: Thyrotropin-releasing hormone receptor (Homo sapiens) (UniProt P34981); assay: qHTS assay to identify small molecule antagonists of the thyrotropin-releasing hormone receptor (TRHR) signaling pathway (AID 1346877; active = well fitted inhibition curve with a large enough effect in the repeat runs, not every such curve was filed as active; also: series mostly up to about 51 µM)
Outline: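 Antagonist mode: after a 5 min room-temperature compound exposure, cells were stimulated with 1 nM (final) TRH. Dye-loaded TRHR-HEK293 cells were used, and calcium-dependent fluorescence was followed for 3 min, with 15-point titrations run in triplicate.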

[8] = target: Thyrotropin-releasing hormone receptor (Homo sapiens) (UniProt P34981); assay: qHTS assay to identify small molecule agonists of the thyrotropin-releasing hormone receptor (TRHR) signaling pathway (AID 1346891; calls by dose curve; also: potency is read from the fitted curve at half-maximal effect; as to activation: series mostly up to about 58 µM)
Outline: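 Agonist-mode intracellular calcium readout: kinetic fluorescence over 3 min at 1 s intervals after compound addition to TRHR-HEK293 cells (18 h seeded, 2 h dye-loaded at 37 C). Fifteen concentrations, triplicates.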

[9] = Human pregnane X receptor (PXR) small molecule agonists, qHTS cell viability counter screen (AID 1346977); also: nearly all actives have a fitted effect of over 50% in size; also: potency is read from the fitted curve at half-maximal effect
Outline: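 Same-well viability read: CellTiter-Fluor added after 23 hr compound exposure, fluorescence measured 1 hr later. Cells were PXR-Luc HepG2 seeded at 2,000/well in 5% charcoal-stripped FBS medium, rested 5 hr before dosing at 37 C.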

[10] = Caspase-3/7 induction in HepG2 cells by small molecules, qHTS assay (AID 1346978); also: nearly all actives have a fitted effect of over 15% in size
Outline: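 Wild-type HepG2 cells, 2,000/well, settled 5 hr at 37 C and 5% CO2, then compound-treated for 17 hr; caspase-3/7 activity read by luminescent Caspase-Glo 3/7 after 30 min at room temperature.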

Thyrotropin-releasing hormone receptor (Homo sapiens), sequence (P34981 whole entry, looked up): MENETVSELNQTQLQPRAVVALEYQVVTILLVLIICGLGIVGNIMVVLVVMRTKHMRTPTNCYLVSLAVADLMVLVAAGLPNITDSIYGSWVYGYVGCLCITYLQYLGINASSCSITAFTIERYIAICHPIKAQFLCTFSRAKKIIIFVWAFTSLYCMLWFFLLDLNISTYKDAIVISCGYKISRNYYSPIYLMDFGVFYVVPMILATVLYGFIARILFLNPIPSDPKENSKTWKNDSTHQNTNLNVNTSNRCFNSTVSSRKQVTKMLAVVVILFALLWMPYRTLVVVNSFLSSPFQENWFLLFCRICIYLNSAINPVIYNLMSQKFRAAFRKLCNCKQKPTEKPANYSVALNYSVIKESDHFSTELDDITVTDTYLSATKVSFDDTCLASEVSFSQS
Progesterone receptor (Homo sapiens), sequence (P06401 whole entry, looked up): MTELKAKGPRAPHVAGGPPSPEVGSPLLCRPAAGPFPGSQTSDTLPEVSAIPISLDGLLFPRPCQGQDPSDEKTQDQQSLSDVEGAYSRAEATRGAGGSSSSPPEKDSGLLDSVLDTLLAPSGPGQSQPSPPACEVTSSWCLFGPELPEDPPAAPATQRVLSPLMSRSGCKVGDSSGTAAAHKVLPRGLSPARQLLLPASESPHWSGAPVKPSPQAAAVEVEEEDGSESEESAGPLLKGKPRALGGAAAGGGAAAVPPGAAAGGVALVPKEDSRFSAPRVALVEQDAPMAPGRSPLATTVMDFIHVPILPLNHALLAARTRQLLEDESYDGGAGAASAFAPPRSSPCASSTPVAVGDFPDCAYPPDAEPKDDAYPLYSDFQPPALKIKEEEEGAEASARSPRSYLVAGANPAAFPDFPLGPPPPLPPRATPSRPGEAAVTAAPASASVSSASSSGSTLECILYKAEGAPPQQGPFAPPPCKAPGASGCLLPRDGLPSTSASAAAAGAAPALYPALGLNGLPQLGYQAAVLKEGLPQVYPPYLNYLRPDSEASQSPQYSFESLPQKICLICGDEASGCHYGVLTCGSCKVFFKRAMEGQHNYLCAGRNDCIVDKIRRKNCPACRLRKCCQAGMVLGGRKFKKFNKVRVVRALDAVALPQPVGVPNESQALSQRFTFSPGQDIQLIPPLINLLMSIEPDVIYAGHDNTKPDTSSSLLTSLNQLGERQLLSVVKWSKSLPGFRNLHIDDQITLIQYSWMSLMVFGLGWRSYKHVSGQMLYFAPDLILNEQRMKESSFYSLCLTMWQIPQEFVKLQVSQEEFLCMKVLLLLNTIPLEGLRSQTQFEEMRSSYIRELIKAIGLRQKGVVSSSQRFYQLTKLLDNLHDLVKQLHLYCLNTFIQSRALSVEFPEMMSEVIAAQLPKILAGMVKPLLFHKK

| Structure (SMILES) | Potency [1] | Potency [2] | Potency [3] | outcome [4] | outcome [5] | outcome [6] | outcome [7] | Potency [8] | Potency [9] | outcome [10] |
| --- | --- | --- | --- | --- | --- | --- | --- | --- | --- | --- |
| CC1=NN(c2cc(S(=O)(=O)O)ccc2Cl)C(=O)C1N=Nc1ccccc1 (stereo not drawn) | inactive | inactive | inactive | inactive | inactive | inactive | inactive | inactive | 61.1 µM (active) | inactive |
| CC(=O)c1cnccn1 | inactive | inactive | inactive | inactive | inactive | inactive | inactive | inactive | inactive | inactive |
| CC(C#N)(CCC(=O)O)N=NC(C)(C#N)CCC(=O)O (stereo not drawn) | inactive | inactive | inactive | inactive | inactive | inactive | inactive | inactive | inactive | inactive |
| CC(=O)NC(=O)c1ccccc1O | inactive | inactive | inactive | inactive | inactive | inactive | inactive | inactive | inactive | inactive |
| CC(=O)c1ccc2ccccc2c1 | inactive | inactive | inactive | inactive | inactive | inactive | inactive | inactive | inactive | – |
| COc1c(N2CCNC(C)C2)c(F)cc2c(=O)c(C(=O)O)cn(C3CC3)c12 (stereo not drawn) | inactive | inactive | inactive | inactive | inactive | inactive | inactive | inactive | inactive | inactive |
| O=C(O)c1cc(C(=O)O)cc(C(=O)O)c1 | inactive | inactive | inactive | inactive | inactive | inactive | inactive | inactive | inactive | inactive |
| CC[N+](C)(CC)CCOC(=O)C1c2ccccc2Oc2ccccc21 | inactive | inactive | inactive | inactive | inactive | inactive | inactive | inactive | inactive | inactive |
| CC1(C)OC[C@@H](COC(=O)CCc2ccc(OC[C@@H](O)CNCCNC(=O)N3CCOCC3)cc2)O1 | inactive | inactive | inactive | inactive | inactive | inactive | inactive | inactive | inactive | inactive |
| CCN1CCOCC1 | inactive | inactive | inactive | inactive | inactive | inactive | inactive | inactive | inactive | inactive |
| FB(F)F | inactive | inactive | inactive | inactive | inactive | inactive | inactive | inactive | inactive | inactive |
| CCOCC(C)O (stereo not drawn) | inactive | inactive | inactive | inactive | inactive | inactive | inactive | inactive | inactive | inactive |
| CNCC(O)c1ccc(O)c(O)c1 (stereo not drawn) | inactive | inactive | inactive | inactive | inactive | inactive | inactive | inactive | inactive | inactive |
| CC(=O)Oc1cccc(C)c1 | inactive | inactive | inactive | inactive | inactive | inactive | inactive | inactive | – | – |
| CC(C)(C)C(=O)Oc1ccc(S(=O)(=O)Nc2ccccc2C(=O)NCC(=O)O)cc1 | inactive | inactive | inactive | inactive | inactive | inactive | inactive | inactive | inactive | inactive |
| CCOC(=O)c1ccccc1 | inactive | inactive | inactive | inactive | inactive | inactive | inactive | inactive | inactive | – |
| CC(=O)Nc1ccc(OCC(O)CNC(C)C)cc1 (stereo not drawn) | inactive | inactive | inactive | inactive | inactive | inactive | inactive | inactive | inactive | inactive |
| Nc1ccncc1N | inactive | inactive | inactive | inactive | inactive | inactive | inactive | inactive | inactive | inactive |
| C=CN1CCCCCC1=O | inactive | inactive | inactive | inactive | inactive | inactive | inactive | inactive | inactive | inactive |
| NCCCC(N)(C(=O)O)C(F)F (stereo not drawn) | inactive | inactive | inactive | inactive | inactive | inactive | inactive | inactive | inactive | inactive |
| O=C(CO)[C@@H](O)[C@H](O)[C@H](O)CO | inactive | inactive | inactive | inactive | inactive | inactive | inactive | inactive | inactive | inactive |
| CC(C(=O)O)c1cccc(Oc2ccccc2)c1 (stereo not drawn) | inactive | inactive | inactive | inactive | inactive | inactive | inactive | inactive | inactive | inactive |
| CCOC(=O)c1cnc2c(cnn2CC)c1NN=C(C)C | inactive | inactive | inactive | inactive | inactive | inactive | inactive | inactive | inactive | – |
| CC[C@H]1OC(=O)[C@H](C)[C@@H](O[C@H]2C[C@@](C)(OC)[C@@H](O)[C@H](C)O2)[C@H](C)[C@@H](O[C@@H]2O[C@H](C)C[C@H](N(C)C)[C@H]2O)[C@](C)(OC)C[C@@H](C)C(=O)[C@H](C)[C@@H](O)[C@]1(C)O | inactive | inactive | inactive | inactive | inactive | inactive | inactive | inactive | inactive | inactive |

| Structure (SMILES) | Potency [1] | Potency [2] | Potency [3] | outcome [4] | outcome [5] | outcome [6] | outcome [7] | Potency [8] | Potency [9] | outcome [10] |
| --- | --- | --- | --- | --- | --- | --- | --- | --- | --- | --- |
| C1CCC2=NCCCN2CC1 | inactive | inactive | inactive | inactive | inactive | inactive | – | – | – | – |
| Cc1nc2ccc(CN(C)c3ccc(C(=O)N[C@@H](CCC(=O)O)C(=O)O)s3)cc2c(=O)[nH]1 | inactive | inactive | inactive | inactive | inactive | inactive | inactive | inactive | inactive | inactive |
| CCCc1ncc(C[n+]2ccccc2C)c(N)n1 | inactive | inactive | inactive | inactive | inactive | inactive | inactive | inactive | inactive | inactive |
| NC(CCC(=O)O)C(=O)O (stereo not drawn) | inactive | inactive | inactive | inactive | inactive | inactive | inactive | inactive | – | – |
| COc1cc(C(=O)NCc2ccc(OCCN(C)C)cc2)cc(OC)c1OC | inactive | inactive | inactive | inactive | inactive | inactive | inactive | inactive | inactive | – |
| CC(C)C(=O)OC(=O)C(C)C | inactive | inactive | inactive | inactive | inactive | inactive | inactive | inactive | inactive | inactive |
| CNCCO | inactive | inactive | inactive | inactive | inactive | inactive | inactive | inactive | inactive | inactive |
| COc1cc(-c2ccc(=O)[nH]n2)ccc1OC(F)F | inactive | inactive | inactive | inactive | inactive | inactive | inactive | inactive | inactive | inactive |
| C=COC(=O)C(C)(CC)CCC(C)C (stereo not drawn) | inactive | inactive | inactive | inactive | inactive | inactive | inactive | inactive | inactive | – |
| CCCCN(CCC(=O)OCC)C(C)=O | inactive | inactive | inactive | inactive | inactive | inactive | inactive | inactive | inactive | inactive |
| Nc1c2c(nc3c1CCC3)CCCC2 | inactive | inactive | inactive | inactive | inactive | inactive | inactive | inactive | inactive | inactive |
| CC(C)(CCC(=O)O)C(=O)O | inactive | inactive | inactive | inactive | inactive | inactive | inactive | inactive | inactive | inactive |
| Cc1ccccc1N=C(N)N=C(N)N | inactive | inactive | inactive | inactive | inactive | inactive | inactive | inactive | inactive | – |
| CC1=CC(=O)[C@H]2C[C@@H]1C2(C)C | inactive | inactive | inactive | inactive | inactive | inactive | inactive | inactive | inactive | inactive |
| O=C(O)CCCC[P+](c1ccccc1)(c1ccccc1)c1ccccc1 | inactive | inactive | inactive | inactive | inactive | inactive | – | – | inactive | – |
| COCCOC[C@H](CC1(C(=O)NC2CCC(C(=O)O)CC2)CCCC1)C(=O)Oc1ccc2c(c1)CCC2 (stereo partly drawn) | inactive | inactive | inactive | inactive | inactive | inactive | – | 11 µM (active) | inactive | – |
| CCCC(C)C(=O)OCC (stereo not drawn) | inactive | inactive | inactive | inactive | inactive | inactive | inactive | inactive | – | inactive |
| CCCCCCCCCC[N+](C)(C)[O-] | inactive | inactive | inactive | inactive | inactive | inactive | inactive | inactive | – | inactive |
| CN(C)[C@@H]1C(=O)C(C(=O)NCN2CCCC2)=C(O)[C@@]2(O)C(=O)C3=C(O)c4c(O)cccc4[C@@](C)(O)C3C[C@@H]12 (stereo partly drawn) | inactive | inactive | inactive | inactive | inactive | inactive | inactive | inactive | – | inactive |
| NCCCC[C@H](N[C@@H](CCc1ccccc1)C(=O)O)C(=O)N1CCC[C@H]1C(=O)O | inactive | inactive | inactive | inactive | inactive | inactive | – | – | inactive | inactive |
| C=COCC1CCC(COC=C)CC1 (stereo not drawn) | inactive | inactive | inactive | inactive | inactive | inactive | – | – | inactive | inactive |
| O=C(O)CNC(=O)c1ccccc1 | inactive | inactive | inactive | inactive | inactive | inactive | inactive | inactive | inactive | inactive |
| CO[C@@]1(NC(=O)CSC[C@@H](N)C(=O)O)C(=O)N2C(C(=O)O)=C(CSc3nnnn3C)CS[C@@H]21 | inactive | inactive | inactive | inactive | inactive | inactive | inactive | inactive | inactive | inactive |
| CC1(C)[C@@H]2CC[C@@]1(C)[C@H](O)C2 | inactive | inactive | inactive | inactive | inactive | inactive | inactive | inactive | – | inactive |
